Bioassay records deposited in PubChem BioAssay by several laboratories.
CYP2C19 act: activators of human cytochrome P450 2C19; activation factor at 5 µM; 96,000 tested, under 10 active; P33261; recombinant CYP2C19, luciferin-H EGE luminescence; active compounds read high; 0 = fully inhibited enzyme, 1 = untreated enzyme;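 active = activation factor of at least 2 at 5 µM in the primary screen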;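 also: 0 = wells with 2.5 mM tranylcypromine and 1 = vehicle-only wells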
CYP2C9 activ: CYP2C9 (human) activation | 96,000 compounds, 1.4% hits | AID 1024 | recombinant CYP2C9, luciferin-H conversion, luminescence; active compounds read high; factor 1 = untreated enzyme, 0 = blocked | P11712 | activation factor at 5 µM;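 active = activation factor of 2 or more for CYP2C9 at a 5 µM dose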;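 also: 0 = sulfaphenazole-blocked wells and 1 = vehicle-only wells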
Target sequence (P11712 whole entry, looked up): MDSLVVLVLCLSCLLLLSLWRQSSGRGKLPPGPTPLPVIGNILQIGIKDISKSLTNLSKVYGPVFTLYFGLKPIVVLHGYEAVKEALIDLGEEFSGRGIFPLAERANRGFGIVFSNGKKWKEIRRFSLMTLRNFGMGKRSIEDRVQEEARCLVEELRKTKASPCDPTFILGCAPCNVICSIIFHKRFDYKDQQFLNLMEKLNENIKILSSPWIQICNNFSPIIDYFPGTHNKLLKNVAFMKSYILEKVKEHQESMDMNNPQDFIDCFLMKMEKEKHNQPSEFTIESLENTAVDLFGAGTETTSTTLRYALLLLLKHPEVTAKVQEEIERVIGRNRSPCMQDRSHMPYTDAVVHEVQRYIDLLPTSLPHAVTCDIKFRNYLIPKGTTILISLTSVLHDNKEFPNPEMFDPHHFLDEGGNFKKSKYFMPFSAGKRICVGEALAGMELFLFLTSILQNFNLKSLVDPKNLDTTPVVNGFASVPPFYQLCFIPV
CYP2C9 inhib: human CYP2C9 inhibition. P11712. CYP2C9 Supersomes, luciferin-H conversion, luminescence. inhibition, % at 5 µM. 96,000 compounds, 20% hits. AID 777;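 active = blocking of liver enzyme CYP2C9 beyond about 50% at 5 µM, limit read from the data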
sEH inh: soluble epoxide hydrolase (human) inhibition | P34913 | recombinant human sEH enzymatic activity assay | inhibition, % at 2 µM | 91,000 compounds, 0.34% hits; in the data active = inhibition above about 80%
sEH activator: increases human soluble epoxide hydrolase activity; P34913; 91,000 compounds, 0.04% hits; purified human sEH enzymatic activity, activator screen; activation, % at 2 µM; AID 717; in the data active = activation above about 37%
CYP2C19 inhib: blocks human cytochrome P450 2C19 | P33261 | CYP2C19 Supersomes, luciferin-H EGE luminescence, 30 min | inhibition, % at 5 µM | 96,000 compounds, 21% hits | AID 778;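 active = CYP2C19 inhibition above a set limit at 5 µM in the primary screen, cut at about 50% in these data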;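 also: plate controls were negative control wells for no effect and 2.5 mM tranylcypromine positive control for full effect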
Active calls of the source: *; . = no result shown. The list is not random: actives were taken first. Their share in the collection is about 27%.

SMILES	CYP2C19 act	CYP2C9 activ	CYP2C9 inhib	sEH inh	sEH activator	CYP2C19 inhib
Cc1ccccc1N1C(=O)N(c2cccc(C(F)(F)F)c2)C2CS(=O)(=O)CC21 (stereo not given)	0.4	0.8	20	6	-6	63*
O=C(O)c1oc2ccc(Br)cc2c1-n1cccc1	1.1	1	-4	-7	8	-10
O=C(CSc1ncc(-c2ccccc2)[nH]1)Nc1ccccc1	0.2	0.4	56*	1	-3	75*
N=c1nc(N)nc2n1NC(c1ccc(F)cc1)=CS2	0.9	0.8	17	5	-2	13
CC1=C(C(=O)OC2CCCC2)C(c2ccc(C)o2)C2=C(CC(c3cccs3)CC2=O)N1 (stereo not given)	0.9	0.3	72*	23	-22	14
Cc1cc(NCCCn2ccnc2)n2ncc(-c3ccc(Cl)cc3)c2n1	0.3	0.1	87*	-5	8	74*
O=C(CSc1n[nH]c(-c2ccccc2)n1)c1ccccc1	0.5	0.8	25	-7	10	47
CCOC(=O)c1c(C)oc2ccc(OCC(N)=O)cc12	0.7	0.6	43	12	-11	28
Cc1ccc2[nH]c3c(N4CCCCCC4)ncnc3c2c1	0.6	0.6	36	12	-12	39
COCCNC(=O)c1nc2c(nnn2Cc2cc(C)ccc2C)c(=O)[nH]1	.	.	.	-4	3	.
Cn1c(=O)c2c(nc(CN3CCOCC3)n2CC(O)CO)n(C)c1=O (stereo not given)	1	1.1	-7	-7	8	-3
Cc1ccc(N(CC(=O)NC2CCCCC2)C(=O)c2ccc(C)s2)cc1	0.7	0.4	60*	81*	-80	31
CCn1c(SCC(=O)c2[nH]c(C)c(C(C)=O)c2C)nnc1-c1ccccc1	0.2	0.7	27	12	-9	77*
O=C(Oc1ccc(N(Cc2cccs2)C2=NS(=O)(=O)c3ccccc32)cc1)c1ccccc1F	0.3	0	97*	-7	5	69*
CC12CCC(C(=O)N3CCN(C(=O)C45CCC(C)(C(=O)O4)C5(C)C)CC3)(OC1=O)C2(C)C	.	.	.	2	0	.
N#CC1=C(SCC(N)=O)NC2=C(C(=O)c3ccccc32)C1c1ccc(Cl)cc1 (stereo not given)	0.5	0.4	63*	8	-5	48
COc1ccc(N(CC(=O)Nc2cccc(C)c2)S(=O)(=O)c2c(C)n[nH]c2C)cc1	0	0.2	79*	.	.	95*
CCCn1nnnc1-c1cccc(Cl)c1	0.6	0.9	10	-13	14	39
Cc1ccc(S(=O)(=O)/C(C#N)=C/c2c(N3CCN(C)CC3)nc3ccccn3c2=O)cc1	0.8	0.2	81*	0	0	17
CSc1ccc(C2Nc3ccccc3-c3cc(C)nn32)cc1 (stereo not given)	0.5	0.6	38	-1	3	50*
N#C/C(=C\c1ccccc1Cl)C(=O)NC(=O)Oc1ccccc1	1	1.2	-23	3	-5	-1
CCOc1ccc(C2C(C#N)=C(N)SC(N)=C2C#N)cc1OCC	0.4	0.2	84*	.	.	58*
COc1ccc(OC)c(S(=O)(=O)NCc2ccccc2)c1	0	1.2	-16	2	-1	96*
N#CC1=C(C2CC2)CC(c2ccccc2)C(C#N)=C1N (stereo not given)	0.4	0.9	7	-13	10	57*
O=c1c2ccccc2nc(SCc2cc(F)ccc2F)n1C1CCCC1	1.1	0.9	11	10	-9	-12
SMILES	CYP2C19 act	CYP2C9 activ	CYP2C9 inhib	sEH inh	sEH activator	CYP2C19 inhib
CCOC(=O)C1=C(C)NC(=O)NC1c1ccco1 (stereo not given)	1.1	1	-2	.	.	-13
Cc1c(NC(=O)C2C3C=CC(C3)C2C(=O)O)c(=O)n(-c2ccccc2)n1C (stereo not given)	0.9	0.9	11	-5	3	5
CC(C)CC(NC(=O)C(NC(=O)OC(C)(C)C)C(C)C)C(=O)NC(CCC(=O)OCc1ccccc1)C(N)=O (stereo not given)	.	.	.	-9	12	.
CCCCN1CCc2c1nc1ccc(Br)cc1c2N	0.6	0.9	12	1	-2	45
COC(=O)CNC(c1ccccc1)c1cc(Br)ccc1NC(=O)OCc1ccccc1 (stereo not given)	0.6	0.3	74*	15	-13	43
COc1cc(C)c(CNc2ccc(OC)c(OC)c2)cc1C	0	0.5	48	-8	10	97*
CCC1CCCCN1C(=O)CSc1nc(N)c(NC(=O)c2ccc(OC)c(OC)c2)c(=O)[nH]1 (stereo not given)	1	0.9	13	-3	2	-4
CN1CCN(c2ccc([N+](=O)[O-])c(-n3nc(-c4ccccc4)c4ccccc4c3=O)c2)CC1	0.8	0.5	45	-9	9	20
O=C(O)COc1ccc2c(-c3ccccc3)cc(=O)oc2c1	1	1.1	-8	17	-17	5
c1ccc(-c2nc3nc4ccccc4nc3n2Cc2ccco2)cc1	0.9	0.5	51*	-9	8	8
O=C(NCCC1=CCCCC1)C1CC(=O)N(C2CCCCCC2)C1 (stereo not given)	0.5	0.4	57*	2	-3	52*
Cc1ccc(C)c(N(CC(=O)NC2CCCCC2)C(=O)CCC(=O)Nc2ccccn2)c1	0.3	0.2	80*	-9	5	66*
CCOc1ccc(N2CC(=O)Nc3ccccc3NCC2=O)cc1	0.9	0.9	12	-14	13	9
O=C(CN(C1CCCCC1)C1CCCCC1)N1CCc2ccccc2C1	0.2	0.3	65*	-2	3	76*
CC(C)CCN1C(=O)c2ccc(C(=O)OCn3nnc4ccccc4c3=O)cc2C1=O	0.9	0.9	10	.	.	8
Cc1ccccc1NC(=O)C1CC(=O)N(c2ccc3c4c(cccc24)CC3)C1 (stereo not given)	0.9	0.4	55*	7	-5	10
CCNC(=S)NNC(=O)CCn1c2ccccc2c2ccccc21	0.7	1.1	-14	0	1	31
N#Cc1c(NCCN)nc(NCc2ccccc2)c2c1CCN(Cc1ccccc1)C2	0.1	0	95*	.	.	88*
O=C(O)c1ccc(Cn2cc(Cl)cn2)cc1	0.9	0.9	6	-9	10	14
COc1ccccc1NC(=O)N1c2ccc(F)cc2CCC1C (stereo not given)	1	1	1	5	-5	4
CCc1[nH]nc2c1C(c1ccc(Br)s1)C(C#N)=C(N)O2 (stereo not given)	0.3	0.3	66*	11	-8	67*
CCC(=O)N1CCN=C1SCc1ccccc1	0.7	0.9	10	.	.	34
CCOC(=O)c1nn(-c2ccccc2)c(-c2ccccc2)c1C(=O)c1ccccc1	0.6	0.4	59*	11	-14	40
Cc1ccc(-c2csc(NC(=O)c3ccno3)n2)cc1	0.6	0.3	70*	-2	3	38
Cc1nc(SCc2cccc(F)c2)[nH]c(=O)c1C#N	1	0.3	75*	.	.	-2
O=C(O)CCc1ccc(-c2cccs2)n1-c1ccc(C(=O)O)cc1	1.1	2*	-103	.	.	-12
CCOC(=O)C1CCN(C(=O)CC(C)c2ccccc2)CC1 (stereo not given)	0.8	1	4	-15	15	19
